# According to the supplement of paper PMC8728848:
# Many of the other results were omitted from the sample, so the strongest signals are more common in it than they were.
# What was measured:
# Experiment in all cases: glycan array binding signal (z-score within array); higher = stronger binding
# Conditions in all cases: glycan notation: IUPAC condensed, linker removed
# [1] = test system: GlcNAc(b1-3)Gal(b1-4)GlcNAc
# Procedure, shortened: (§1)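 The Consortium for Functional Glycomics database supplied 3228 glycan arrays, of which those lacking an available protein sequence were dropped. The binding signal, a within-array Z-score, was averaged across arrays of the same protein sequence and across linkers. Negative scores can be read as non-binding.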
# Kdn(a2-3)Gal(b1-3)GlcNAc = test system: Kdn(a2-3)Gal(b1-3)GlcNAc
# Procedure, shortened: as §1
# [2] = test system: GlcNAc(b1-3)[GlcNAc(b1-6)]Gal(b1-4)GlcNAc
# Procedure, shortened: as §1
# GlcNAc(b1-6)GalNAc = test system: GlcNAc(b1-6)GalNAc
# Procedure, shortened: as §1
# [3] = test system: GlcNAc(b1-3)[GlcNAc(b1-6)]GalNAc
# Procedure, shortened: as §1
# [4] = test system: GlcNAc(b1-4)GlcNAc(b1-4)GlcNAc(b1-4)GlcNAc(b1-4)GlcNAc
# Procedure, shortened: as §1
# GlcNAc(b1-3)Gal(b1-4)Glc = test system: GlcNAc(b1-3)Gal(b1-4)Glc
# Procedure, shortened: as §1
# GlcNAc(b1-3)GalNAc = test system: GlcNAc(b1-3)GalNAc
# Procedure, shortened: as §1
# GlcNAc(b1-4)GlcNAc = test system: GlcNAc(b1-4)GlcNAc
# Procedure, shortened: as §1
# [5] = test system: GlcNAc(b1-4)Gal(b1-4)GlcNAc
# Procedure, shortened: as §1
substance,measurement,setting,value
AgI/IIC123-GFP (Streptococcus mutans),glycan array binding signal (z-score),[1],-0.479
same,glycan array binding signal (z-score),Kdn(a2-3)Gal(b1-3)GlcNAc,-0.106
"GspB (Streptococcus gordonii), Q939N5",glycan array binding signal (z-score),[2],-0.418
same,glycan array binding signal (z-score),GlcNAc(b1-6)GalNAc,-0.73
"BambL (Burhholderia ambifaria), Q0B4G1",glycan array binding signal (z-score),[3],-0.313
same,glycan array binding signal (z-score),[4],-0.314
Epa22,glycan array binding signal (z-score),GlcNAc(b1-3)Gal(b1-4)Glc,-0.695
same,glycan array binding signal (z-score),GlcNAc(b1-3)GalNAc,-0.435
"Wza (Escherichia coli), P0A930",glycan array binding signal (z-score),[2],3.12
"SpGH101 (Streptococcus pneumoniae), Q8DR60",glycan array binding signal (z-score),GlcNAc(b1-4)GlcNAc,-0.14
LcI (Legionella pneumophila),glycan array binding signal (z-score),[5],4
